PubChem BioAssay AID1159580 (chemical genetic matrix, 2015)
About 2,000 (36%) of roughly 5,500 compounds were called active. Inconclusive results (about 18%) are left out. No stated cut-off is given here; in the data, active means normalized growth mostly below about 0.91 (no sharp cut-off); inconclusive means no clear call, values can overlap the other calls; inactive means mostly above about 0.92. The list shows a part of the results.

Assay: chemical genetic growth profiling, strain panel (AID 1159580);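 further: tested at 20 µM; growth read once vehicle control cultures reached saturation at 30 °C; 1 = growth at the plate median or of vehicle wells; lower values mean less growth of the strain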
Details: growth OD
[1] = S. cerevisiae deletion strains, locus YDL101C, strain DUN1, hits give low values
[2] = S. cerevisiae deletion strains, locus YHR030C, strain SLT2, hits give low values
[3] = S. cerevisiae deletion strains, locus YAL013W, strain DEP1, hits give low values
[4] = S. cerevisiae deletion strains, locus YBR229C, strain ROT2, hits give low values
[5] = S. cerevisiae deletion strains, locus YDR150W, strain NUM1, hits give low values
[6] = S. cerevisiae deletion strains, locus YEL061C, strain CIN8, hits give low values
[7] = S. cerevisiae deletion strains, locus YGR078C, strain PAC10, hits give low values
[8] = S. cerevisiae deletion strains, locus YHR087W, strain rtc3, hits give low values
[9] = S. cerevisiae deletion strains, locus YJR043C, strain POL32, hits give low values
[10] = S. cerevisiae deletion strains, locus YJR075W, strain HOC1, hits give low values
[11] = S. cerevisiae deletion strains, locus YKL190W, strain CNB1, hits give low values
[12] = S. cerevisiae deletion strains, locus YLR039C, strain RIC1, hits give low values
[13] = S. cerevisiae deletion strains, locus YLR058C, strain SHM2 (second series), hits give low values
[14] = S. cerevisiae deletion strains, locus YLR085C, strain ARP6, hits give low values
[15] = S. cerevisiae deletion strains, locus YLR262C, strain YPT6, hits give low values
[16] = S. cerevisiae deletion strains, locus YML094W, strain GIM5, hits give low values
[17] = S. cerevisiae deletion strains, locus YMR219W, strain ESC1, hits give low values
[18] = S. cerevisiae deletion strains, locus YMR263W, strain SAP30, hits give low values
[19] = S. cerevisiae deletion strains, locus YMR307W, strain GAS1, hits give low values
[20] = S. cerevisiae deletion strains, locus YNL128W, strain TEP1, hits give low values
[21] = S. cerevisiae deletion strains, locus YNL153C, strain GIM3, hits give low values
[22] = S. cerevisiae deletion strains, locus YNL298W, strain CLA4 (second series), hits give low values
[23] = S. cerevisiae deletion strains, locus YNL322C, strain KRE1, hits give low values
[24] = S. cerevisiae deletion strains, locus YNR030W, strain Alg12, hits give low values
[25] = S. cerevisiae deletion strains, locus YPL055C, strain LGE1, hits give low values
[26] = S. cerevisiae deletion strains, locus YPL241C, strain CIN2, hits give low values
[27] = S. cerevisiae deletion strains, locus YPR135W, strain CTF4, hits give low values
[28] = S. cerevisiae deletion strains, locus YAL040C, strain CLN3, hits give low values
[29] = S. cerevisiae deletion strains, locus YDR363W, strain ESC2, hits give low values
[30] = S. cerevisiae deletion strains, locus YER002W, strain NOP16, hits give low values
[31] = S. cerevisiae deletion strains, locus YNL175C, strain NOP13, hits give low values
[32] = S. cerevisiae deletion strains, locus YNL197C, strain WHI3, hits give low values
[33] = S. cerevisiae deletion strains, locus YNL224C, strain SQS1, hits give low values
[34] = S. cerevisiae deletion strains, locus YOR083W, strain WHI5 (second series), hits give low values

Measured: normalized growth

C/C(=N/NC(=O)c1ccc(C(C)(C)C)cc1)c1ccccc1O
active: S. cerevisiae deletion strains, locus YLR113W, strain HOG1, hits give low values 0.779 | S. cerevisiae deletion strains, locus YPL256C, strain CLN2, hits give low values 0.808
inactive: S. cerevisiae deletion strains, locus YAR019C, strain CDC15, hits give low values 0.985 | S. cerevisiae deletion strains, locus YBL105C, strain PKC1, hits give low values 0.979 | S. cerevisiae deletion strains, locus YBR135W, strain CKS1, hits give low values 0.969 | S. cerevisiae deletion strains, locus YBR136W, strain MEC1, hits give low values 0.979 | S. cerevisiae deletion strains, locus YBR160W, strain CDC28, hits give low values 0.98 | S. cerevisiae deletion strains, locus YDL017W, strain CDC7, hits give low values 0.979 | S. cerevisiae deletion strains, locus YDL028C, strain MPS1, hits give low values 0.974 | [1] 0.963 | S. cerevisiae deletion strains, locus YDL108W, strain KIN28, hits give low values 0.972 | S. cerevisiae deletion strains, locus YDL132W, strain cdc53, hits give low values 0.98 | S. cerevisiae deletion strains, locus YDL214C, strain PRR2, hits give low values 0.976 | S. cerevisiae deletion strains, locus YDR052C, strain DBF4, hits give low values 0.979 | S. cerevisiae deletion strains, locus YDR054C, strain cdc34, hits give low values 0.978 | S. cerevisiae deletion strains, locus YDR226W, strain ADK1, hits give low values 0.971 | S. cerevisiae deletion strains, locus YDR477W, strain SNF1, hits give low values 0.985 | S. cerevisiae deletion strains, locus YER123W, strain YCK3, hits give low values 0.97 | S. cerevisiae deletion strains, locus YER133W, strain GLC7, hits give low values 0.979 | S. cerevisiae deletion strains, locus YFL009W, strain cdc4, hits give low values 0.977 | S. cerevisiae deletion strains, locus YFL029C, strain CAK1, hits give low values 0.974 | S. cerevisiae deletion strains, locus YFR003C, strain YPI1, hits give low values 0.979 | S. cerevisiae deletion strains, locus YFR019W, strain FAB1, hits give low values 1.01 | S. cerevisiae deletion strains, locus YFR028C, strain CDC14, hits give low values 0.981 | S. cerevisiae deletion strains, locus YGR040W, strain KSS1, hits give low values 0.994 | S. cerevisiae deletion strains, locus YGR052W, strain FMP48, hits give low values 1 | S. cerevisiae deletion strains, locus YGR092W, strain DBF2, hits give low values 0.934 | [2] 0.876 | S. cerevisiae deletion strains, locus YHR079C, strain IRE1, hits give low values 0.952 | S. cerevisiae deletion strains, locus YHR082C, strain KSP1, hits give low values 1.07 | S. cerevisiae deletion strains, locus YHR205W, strain SCH9, hits give low values 0.995 | S. cerevisiae deletion strains, locus YIL147C, strain SLN1, hits give low values 0.976 | S. cerevisiae deletion strains, locus YJL095W, strain BCK1, hits give low values 0.972 | S. cerevisiae deletion strains, locus YJL128C, strain PBS2, hits give low values 0.939 | S. cerevisiae deletion strains, locus YJL157C, strain FAR1, hits give low values 0.981 | S. cerevisiae deletion strains, locus YJR016C, strain ILV3, hits give low values 0.987 | S. cerevisiae deletion strains, locus YJR066W, strain TOR1 (second series), hits give low values 0.969 | S. cerevisiae deletion strains, locus YJR066W, strain TOR1, hits give low values 1.05 | S. cerevisiae deletion strains, locus YKL048C, strain ELM1, hits give low values 0.985 | S. cerevisiae deletion strains, locus YKL067W, strain YNK1, hits give low values 0.966 | S. cerevisiae deletion strains, locus YKL101W, strain HSL1, hits give low values 0.987 | S. cerevisiae deletion strains, locus YKL193C, strain SDS22, hits give low values 0.988 | S. cerevisiae deletion strains, locus YKL203C, strain TOR2, hits give low values 1.01 | S. cerevisiae deletion strains, locus YLR133W, strain CKI1, hits give low values 0.988 | S. cerevisiae deletion strains, locus YLR403W, strain SFP1, hits give low values 1 | S. cerevisiae deletion strains, locus YML070W, strain DAK1, hits give low values 0.964 | S. cerevisiae deletion strains, locus YMR001C, strain CDC5, hits give low values 0.978 | S. cerevisiae deletion strains, locus YMR205C, strain PFK2 (second series), hits give low values 0.981 | S. cerevisiae deletion strains, locus YMR277W, strain FCP1, hits give low values 0.98 | S. cerevisiae deletion strains, locus YNL006W, strain LST8, hits give low values 0.976 | S. cerevisiae deletion strains, locus YNL020C, strain ARK1, hits give low values 1.01 | S. cerevisiae deletion strains, locus YNL161W, strain CBK1, hits give low values 0.983 | S. cerevisiae deletion strains, locus YNL183C, strain NPR1, hits give low values 1.01 | S. cerevisiae deletion strains, locus YNL207W, strain RIO2, hits give low values 0.969 | S. cerevisiae deletion strains, locus YNL222W, strain SSU72, hits give low values 0.976 | S. cerevisiae deletion strains, locus YNL307C, strain MCK1 (second series), hits give low values 1.01 | S. cerevisiae deletion strains, locus YOL078W, strain AVO1, hits give low values 0.986 | S. cerevisiae deletion strains, locus YOL136C, strain PFK27, hits give low values 0.977 | S. cerevisiae deletion strains, locus YOR061W, strain CKA2, hits give low values 0.995 | S. cerevisiae deletion strains, locus YOR119C, strain RIO1, hits give low values 1.05 | S. cerevisiae deletion strains, locus YOR231W, strain MKK1, hits give low values 0.952 | S. cerevisiae deletion strains, locus YOR329C, strain SCD5, hits give low values 0.975 | S. cerevisiae deletion strains, locus YPL031C, strain PHO85, hits give low values 0.979 | S. cerevisiae deletion strains, locus YPL153C, strain RAD53, hits give low values 0.981 | S. cerevisiae deletion strains, locus YPL204W, strain HRR25, hits give low values 0.967 | S. cerevisiae deletion strains, locus YPL209C, strain IPL1, hits give low values 0.977 | S. cerevisiae deletion strains, locus YPR025C, strain CCL1, hits give low values 0.971 | S. cerevisiae deletion strains, locus YPR106W, strain ISR1, hits give low values 0.986 | S. cerevisiae deletion strains, locus YPR111W, strain DBF20, hits give low values 0.972 | S. cerevisiae deletion strains, strain NNK1, hits give low values 0.966 | S. cerevisiae deletion strains, strain TSCII, hits give low values 0.981

COc1cccc(C(=O)N/N=C(/C)c2ccccc2O)c1
inactive: [3] 0.975 | [4] 0.961 | S. cerevisiae deletion strains, locus YCL061C, strain MRC1, hits give low values 0.915 | [1] 0.93 | [5] 0.92 | [6] 0.982 | [7] 0.955 | [8] 0.981 | [9] 0.958 | [10] 0.969 | [13] 0.994 | [17] 0.987 | [18] 0.969 | [21] 0.973 | [23] 0.985 | [25] 0.991
active: [2] 0.466 | [11] 0.802 | [12] 0.618 | [14] 0.395 | [15] 0.625 | [16] 0.817 | [19] 0.537 | [20] 0.871 | [22] 0.805 | [24] 0.759 | [26] 0.791 | [27] 0.592 | S. cerevisiae strains, strain wild type, hits give low values 0.777

COc1cccc(C(=O)NCCN2CCN(c3ccc(Cl)cc3)CC2)c1
inactive: [28] 0.992 | [5] 1.01 | [29] 1.01 | [30] 1.02 | [7] 1.01 | S. cerevisiae deletion strains, locus YGR229C, strain SMI1, hits give low values 1 | [19] 1.01 | [21] 1.01 | [31] 1.03 | [32] 1.01 | [33] 1.03 | [34] 1.03 | [26] 1.01

Cc1cccc(C(=O)c2ccccc2C(=O)O)c1
inactive: [3] 1.01 | [4] 1.02 | [1] 1 | [5] 0.905 | [6] 1.01 | [7] 0.997 | [2] 1.06 | [8] 1.01 | S. cerevisiae deletion strains, locus YJL187C, strain SWE1, hits give low values 0.998 | [9] 1.02 | [10] 1 | [11] 0.997 | [12] 0.986 | [13] 1.01 | [14] 1.03 | [15] 0.984 | [16] 1.01 | [17] 1.01 | [18] 0.991 | [20] 1.01 | [21] 1.02 | [22] 1.04 | [23] 0.993 | [24] 1.01 | [25] 1.02 | [26] 1.01 | [27] 1.02

CN(C)C(=O)N=NC(=O)N(C)C
inactive: [28] 0.985 | S. cerevisiae deletion strains, locus YCL061C, strain MRC1 (second series), hits give low values 0.994 | [29] 1.04 | [30] 1.03 | [7] 0.99 | [10] 1.02 | [20] 0.983 | [21] 0.968 | [31] 0.996 | [32] 0.984 | [33] 1.01 | [23] 1.02 | [34] 0.968 | [25] 1.06
